# Results: PubChem BioAssay AID1159580 (chemical genetic matrix, 2015)
# Screen size: about 5,500 compounds; about 2,000 (36%) were called active. About 18% were inconclusive and are not listed. The list shows a part of the results. Unmarked numbers belong to inactive results. Cut-off read from the data, not from the text of the source: active = normalized growth mostly below about 0.91 (no sharp cut-off); inconclusive = no clear call, values can overlap the other calls; inactive = mostly above about 0.92.
# Experiment: chemical genetic growth profiling, strain panel (AID 1159580);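 note: tested at 20 µM; growth read once vehicle control cultures reached saturation at 30 °C; 1 = growth at the plate median or of vehicle wells; lower values mean less growth of the strain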
# Details: growth OD
# [1] = S. cerevisiae deletion strains, locus YAL013W, strain DEP1, stronger effect = lower value
# [2] = S. cerevisiae deletion strains, locus YBR229C, strain ROT2, stronger effect = lower value
# [3] = S. cerevisiae deletion strains, locus YCL061C, strain MRC1, stronger effect = lower value
# [4] = S. cerevisiae deletion strains, locus YDL101C, strain DUN1, stronger effect = lower value
# [5] = S. cerevisiae deletion strains, locus YDR150W, strain NUM1, stronger effect = lower value
# [6] = S. cerevisiae deletion strains, locus YEL061C, strain CIN8, stronger effect = lower value
# [7] = S. cerevisiae deletion strains, locus YGR078C, strain PAC10, stronger effect = lower value
# [8] = S. cerevisiae deletion strains, locus YHR030C, strain SLT2, stronger effect = lower value
# [9] = S. cerevisiae deletion strains, locus YHR087W, strain rtc3, stronger effect = lower value
# [10] = S. cerevisiae deletion strains, locus YJL187C, strain SWE1, stronger effect = lower value
# [11] = S. cerevisiae deletion strains, locus YJR043C, strain POL32, stronger effect = lower value
# [12] = S. cerevisiae deletion strains, locus YJR075W, strain HOC1, stronger effect = lower value
# [13] = S. cerevisiae deletion strains, locus YLR039C, strain RIC1, stronger effect = lower value
# [14] = S. cerevisiae deletion strains, locus YLR058C, strain SHM2 (second series), stronger effect = lower value
# [15] = S. cerevisiae deletion strains, locus YLR085C, strain ARP6, stronger effect = lower value
# [16] = S. cerevisiae deletion strains, locus YLR262C, strain YPT6, stronger effect = lower value
# [17] = S. cerevisiae deletion strains, locus YML094W, strain GIM5, stronger effect = lower value
# [18] = S. cerevisiae deletion strains, locus YMR219W, strain ESC1, stronger effect = lower value
# [19] = S. cerevisiae deletion strains, locus YMR263W, strain SAP30, stronger effect = lower value
# [20] = S. cerevisiae deletion strains, locus YMR307W, strain GAS1, stronger effect = lower value
# [21] = S. cerevisiae deletion strains, locus YNL153C, strain GIM3, stronger effect = lower value
# [22] = S. cerevisiae deletion strains, locus YNL298W, strain CLA4 (second series), stronger effect = lower value
# [23] = S. cerevisiae deletion strains, locus YNL322C, strain KRE1, stronger effect = lower value
# [24] = S. cerevisiae deletion strains, locus YNR030W, strain Alg12, stronger effect = lower value
# [25] = S. cerevisiae deletion strains, locus YPL055C, strain LGE1, stronger effect = lower value
# [26] = S. cerevisiae deletion strains, locus YPR135W, strain CTF4, stronger effect = lower value
# [27] = S. cerevisiae deletion strains, locus YDL134C, strain PPH21, stronger effect = lower value
# [28] = S. cerevisiae deletion strains, locus YKL190W, strain CNB1, stronger effect = lower value
# [29] = S. cerevisiae deletion strains, locus YOL006C, strain TOP1, stronger effect = lower value
# [30] = S. cerevisiae deletion strains, locus YPL241C, strain CIN2, stronger effect = lower value
smiles,measurement,setting,value
O=C(CSc1nnc(NC(=O)c2cccc([N+](=O)[O-])c2)s1)Nc1ccc2c(c1)OCO2,normalized growth,[1],0.991
same,normalized growth,[2],0.995
same,normalized growth,[3],1.01
same,normalized growth,[4],0.986
same,normalized growth,[5],0.982
same,normalized growth,[6],0.982
same,normalized growth,[7],0.991
same,normalized growth,[8],0.985
same,normalized growth,[9],0.997
same,normalized growth,[10],0.995
same,normalized growth,[11],0.977
same,normalized growth,[12],1.02
same,normalized growth,[13],0.976
same,normalized growth,[14],0.985
same,normalized growth,[15],0.996
same,normalized growth,[16],0.985
same,normalized growth,[17],0.948
same,normalized growth,[18],1
same,normalized growth,[19],1.01
same,normalized growth,[20],1.05
same,normalized growth,[21],1.01
same,normalized growth,[22],1
same,normalized growth,[23],0.989
same,normalized growth,[24],1.01
same,normalized growth,[25],0.998
same,normalized growth,[26],0.939
O=C(Nc1nccs1)c1ccc([N+](=O)[O-])cc1,normalized growth,[1],0.979
same,normalized growth,[2],0.97
same,normalized growth,[3],0.992
same,normalized growth,[4],0.972
same,normalized growth,[27],1.01
same,normalized growth,[5],0.984
same,normalized growth,[6],0.968
same,normalized growth,[7],0.973
same,normalized growth,[8],0.977
same,normalized growth,[9],0.973
same,normalized growth,[11],1.02
same,normalized growth,[12],0.924
same,normalized growth,[28],1
same,normalized growth,[13],0.851
same,normalized growth,[14],0.981
same,normalized growth,[15],0.729 (active)
same,normalized growth,[16],0.917
same,normalized growth,[17],0.94
same,normalized growth,[18],0.978
same,normalized growth,[19],0.986
same,normalized growth,[20],0.905
same,normalized growth,[21],0.976
same,normalized growth,[22],0.976
same,normalized growth,[23],0.983
same,normalized growth,[24],0.97
same,normalized growth,[29],0.514 (active)
same,normalized growth,[25],0.97
same,normalized growth,[30],0.954
same,normalized growth,[26],0.933
O=C(Nc1nncs1)c1ccncc1,normalized growth,[1],0.983
same,normalized growth,[2],1
same,normalized growth,[4],0.999
same,normalized growth,[27],1.02
same,normalized growth,[5],0.946
same,normalized growth,[6],0.999
same,normalized growth,[7],1
same,normalized growth,[8],0.996
same,normalized growth,[9],1
same,normalized growth,[10],0.992
same,normalized growth,[11],1.01
same,normalized growth,[12],0.991
same,normalized growth,[28],1.03
same,normalized growth,[13],1.08
same,normalized growth,[14],1
same,normalized growth,[15],1.04
same,normalized growth,[16],1.05
same,normalized growth,[17],1.02
same,normalized growth,[18],1
same,normalized growth,[19],0.949
same,normalized growth,[20],1.02
same,normalized growth,"S. cerevisiae deletion strains, locus YNL128W, strain TEP1, stronger effect = lower value",1.02
same,normalized growth,[21],0.995
same,normalized growth,[22],1.07
same,normalized growth,[23],1
same,normalized growth,[24],1.04
same,normalized growth,[29],1.08
same,normalized growth,[25],0.888
same,normalized growth,[30],1.03
same,normalized growth,[26],1.05
same,normalized growth,"S. cerevisiae strains, strain wild type, stronger effect = lower value",1.04
